# Shown are actives, neighbours in structure and some others; about 0.95% of the full set was active somewhere.
# Rhodamine autofl = rhodamine region autofluorescence; actives 0.05% (n = 59,000); max dye-equivalent concentration, M; AID 594; Rhodamine-region fluorescence, 547/598 nm, Tris buffer; hits give high values; in the data active = max dye-equivalent concentration above about 11 nM; inconclusive = between about 1.1 nM and that limit
#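 Intensities are converted to rhodamine-equivalent concentration using a six-point rhodamine standard on each plate. Compounds sit 15 min at room temperature in 100 mM Tris buffer, pH 8.0; read uses the 547/598 nm excitation/emission pair.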
# A647 autofl = compound autofluorescence in A647 spectral region; Compound fluorescence, A647 channel (570/671 nm), Tris buffer; max dye-equivalent concentration, M; 59,000 tested, under 10 active;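 also: values scaled relative to a standard on each plate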
#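 Fluorescence read (570 nm ex, 671 nm em) after 15 min RT incubation of compounds in 100 mM Tris buffer, pH 8.0; values expressed as dye-equivalent concentration against a six-point A647 standard series on each plate.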
# Resorufin autofl = resorufin region autofluorescence | Compound fluorescence, resorufin region 547/598 nm, buffer; hits give high values | AID 588 | max dye-equivalent concentration, M | actives 0.04% (n = 59,000)
#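 Compounds in 100 mM Tris buffer, pH 8.0, incubated 15 min at room temperature, then read with 547 nm excitation and 598 nm emission filters. Fluorescence was converted to dye-equivalent concentration using an on-plate six-point resorufin standard curve.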
# Texas Red fluor = compound fluoresces in the Texas Red spectral region | Compound fluorescence, Texas Red channel, 547/618 nm; hits give high values | max dye-equivalent concentration, M | actives 0.06% (n = 59,000) | AID 587; in the data active = max dye-equivalent concentration above about 10 nM; inconclusive = between about 1.1 nM and that limit
#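 Pin-transferred compounds and Texas Red standards go into 100 mM Tris buffer, pH 8.0. After 15 min at room temperature, plates are imaged with 547/618 nm filters. Each value is a dye-equivalent concentration derived from the per-plate dye curve.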
# Fluorescein autfl = compound fluoresces in the fluorescein spectral region. max fluorescein-equivalent concentration, M. actives 0.91% (n = 59,000). Compound autofluorescence, 480/540 nm, fluorescein-equivalent; hits give high values. AID 593; in the data active = max fluorescein-equivalent concentration above about 10 nM; inconclusive = between about 1.1 nM and that limit
#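 Spectral profiling of library compounds in the fluorescein window (480 nm excitation, 540 nm emission) after 15 min at room temperature in pH 8.0 Tris (100 mM). Values are dye-equivalent concentrations.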
# A488 fluor = compound fluoresces in the A488 spectral region; compound autofluorescence, A488 spectral region, dye equivalency; Compound Type: qHTS ECL - MLSMR; max dye equivalency, M; actives 0.1% (n = 59,000); AID 591
#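 Intrinsic compound fluorescence is measured in 100 mM Tris buffer at pH 8.0 following 15 min incubation at room temperature. Intensities at 480 nm excitation/540 nm emission are calibrated to an on-plate A488 concentration series, giving dye-equivalent concentrations.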
# An asterisk follows results filed as active; i = inactive; ? = inconclusive; ! = a repeat was not active. Unless noted, no rule for the calls is given here.
SMILES,Rhodamine autofl,A647 autofl,Resorufin autofl,Texas Red fluor,Fluorescein autfl,A488 fluor
C=CCNC(=O)C(C#N)c1nc2ccccc2nc1N1CCN(Cc2ccccc2)CC1 (stereo not drawn),i,1e-09,i,i,5.57e-08M*,?
COc1ccc(C(=O)N2CCC3(CCN(C(=O)Nc4cccc(C#N)c4)CC3)CC2)cc1,i,2.9e-09,i,i,i,i
COc1ccc(CSc2nnc(C)n2N)cc1,i,2.46e-08,i,i,2.3e-08M*,i
O=c1oc2c(CN3CCCCC3)c(O)ccc2cc1-c1nc2ccccc2[nH]1,i,1e-09,i,i,2.83e-06M*,1.4e-07M*
CCC(=O)c1ccc(OCC(=O)N2CCc3cc(OC)c(OC)cc3C2)cc1,i,5.8e-09,i,i,?,i
CN(C)c1ccc(N=Cc2nc(-c3ccccc3)oc2O)cc1,i,1e-09,i,i,4.5e-08M*,?
C=C1C(=O)O[C@H]2C[C@@]3(C)CCCC(=C)[C@@H]3C[C@H]12,i,5.2e-09,i,?,i,i
N#CC(C(=O)NC1CCCCC1)c1nc2ccccc2nc1N1CCCCC1 (stereo not drawn),i,2.15e-08,i,i,?,i
Cn1cccc1C(=O)N1CCC[C@@]2(CCN(c3ccccc3)C2)C1,i,1.2e-09,i,i,1.1e-08M*,i
COc1ccc(CNc2nc(-c3ccccc3OC)nc3ccccc23)c(OC)c1,i,1.32e-08,i,i,i,i
N#Cc1cccc(NC(=O)N2CC3(CCN(C(=O)c4ccco4)CC3)C2)c1,i,2.63e-08,i,i,?,i
CC1(C)S[C@@H]2[C@H](NC(=O)C(N)c3ccccc3)C(=O)N2[C@H]1C(=O)O (stereo partly drawn),i,1e-09,i,i,?,i
CCN1CC2=C(OC(N)=C(C#N)C2c2ccccc2)/C(=C\c2ccccc2)C1 (stereo not drawn),i,1e-09,i,i,i,i
C=CCn1c(=O)/c(=C/c2ccc(C)o2)s/c1=C(/C#N)C(=O)c1ccccc1,i,2.15e-08,i,i,9.85e-08M*,?
CC(=O)[C@@H]1CC[C@@H]2[C@@H]3CC=C4C[C@H](OS(=O)(=O)O)CC[C@@]4(C)[C@H]3CC[C@]21C,i,5.8e-09,i,?,?,i
CC(=O)[C@H]1[C@@H]2C(=O)N(c3cccc(Cl)c3)C(=O)[C@@H]2[C@H]2c3ccccc3C=CN21,i,1e-09,i,i,1.78e-08M*,i
CC(=O)OCC(=O)NCc1ccc2c(c1)OCO2,i,4.03e-08,i,i,?,i
N[C@@H](Cc1[nH]nc2ccccc12)C(=O)O,i,2.3e-09,i,i,1.14e-08M*,i
CN1C=CC2=C(C#N)C(N)C(C#N)(C#N)C(c3ccccc3)C2C1 (stereo not drawn),i,5.67e-08,i,i,3.34e-08M*,?
CC1(C)Cc2c(c(-c3ccco3)[nH]c(=O)c2C#N)CS1,i,6.1e-09,i,?,8.7e-08M*,?
Cc1c(N=Cc2ccc(Cl)o2)c(=O)n(-c2ccccc2)n1C,i,3.07e-08,i,i,?,i
CCCOc1cc(N)ccc1C(=O)OCCN(CC)CC,i,2.48e-08,i,i,?,i
CCOc1ccccc1C1C(C#N)=C(N)SC(N)=C1C#N,i,9e-09,i,i,1.26e-08M*,i
CCc1nnc(NC(=O)C2CCCN(c3nc4ccccc4s3)C2)s1 (stereo not drawn),i,3.82e-08,i,i,?,i
C=CCn1c(O)c(CN2CCOCC2)c(C)c(C#N)c1=O,i,5.3e-09,i,?,1.27e-08M*,i
SMILES,Rhodamine autofl,A647 autofl,Resorufin autofl,Texas Red fluor,Fluorescein autfl,A488 fluor
CCCCOC(=O)CSc1nc(N)c(C#N)c(-c2ccc(OCC)cc2)c1C#N,i,1.4e-09,i,?,i,i
CCCCOC(=O)C(C#N)c1nc2ccccc2nc1N1CCOCC1 (stereo not drawn),i,5.9e-09,i,i,2.89e-08M*,?
Cc1ccc([C@@H]2C3COCC=C3C(C#N)=C(N)C2(C#N)C#N)o1 (stereo partly drawn),i,1.94e-08,i,i,1.16e-08M*,i
NS(=O)(=O)c1cc2c(cc1Cl)NCNS2(=O)=O,i,1.52e-08,i,i,1.08e-08M*!,i
O=C1C2CC=C(Cl)CC2C(=O)N1CCc1ccccc1 (stereo not drawn),i,1e-09,i,i,2.03e-08M*,i
O=C(O)CCCC[C@@H]1SC[C@H]2NC(=O)N[C@H]12,i,1e-09,i,i,i,i
Cc1ccc(C2c3sc(=O)[nH]c3SC3C(=O)NC(=O)C32)cc1 (stereo not drawn),i,1e-09,i,i,1.21e-08M*,i
O=C(NCc1ccccc1F)C1CCN(C(=O)NCc2ccccc2)CC1,i,1.49e-08,i,i,i,i
CC[C@H](C)C(=O)O[C@@H]1CCC=C2C=C[C@H](C)[C@@H](CC[C@H]3C[C@@H](O)CC(=O)O3)[C@H]21,i,1e-09,i,i,i,i
NC(=O)c1ncn([C@@H]2O[C@@H](CO)[C@@H](O)[C@H]2O)n1,i,2.6e-09,i,?,?,i
C=C1CC[C@@H]2O[C@]2(C)CC[C@@H]2[C@H]1CC2(C)C,i,2.6e-09,i,i,i,i
O=C(O)/C(=C\c1ccccc1)Cc1ccccc1,i,1.61e-08,i,i,?,i
COc1ccccc1C1C=C(c2ccc(Cl)cc2)Nc2nc(N3C(=O)CCC3=O)nn21 (stereo not drawn),i,4.39e-08,i,i,?,i
CC(C)COc1nc2ccccc2nc1C(C#N)C(=O)NC1CCCCC1 (stereo not drawn),i,5.12e-08,i,i,7.32e-08M*,?
CCOC(=O)C1CCN(c2nc3ccccc3nc2C(C#N)C(=O)NCCc2ccccc2)CC1 (stereo not drawn),i,1e-09,i,i,2.3e-08M*,i
N#CC1=C(N)OC2=C(CCC/C2=C/c2ccoc2)C1c1ccoc1 (stereo not drawn),i,5.2e-09,i,?,1.37e-08M*,i
CN(C)c1ncc2nc(-c3cccs3)c(=O)n(C3CC3)c2n1,i,1.37e-08,i,i,1.46e-08M*,i
COc1cc(OC)cc([C@H](CNc2ncnc3c2ncn3[C@@H]2O[C@@H](CO)[C@H](O)[C@@H]2O)c2ccccc2C)c1,i,3.33e-08,i,i,?,i
COc1ccccc1CN1CCCC2(CCN(C(=O)c3cccn3C)CC2)C1,i,1e-09,i,i,i,i

# Bioassay records: PubChem BioAssay, National Center for Advancing Translational Sciences (NCATS)
